SW480 rerep = induces DNA re-replication in SW480 colon adenocarcinoma cells; SW480 DNA re-replication, Hoechst DNA content imaging, 48 h; Potency, µM (top dose mostly 46.1 µM), inactives show top-dose re-replication activation, usual class: activators; 1.8% of 340,000 active; AID 624297; further: % of control where 0% means no effect; nearly all actives have a fitted effect of over 55% in size
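Image-based read-out: total Hoechst fluorescence of nuclei (405 nm excitation, 500-530 nm emission), with hits raising the fraction of high-intensity nuclei. SW480 colon cells incubated 48 hr with compounds at 37 C.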
HT1080-NT tox = kills 2HG-producing HT-1080-NT fibrosarcoma cells; Potency, µM (doses to about 46.1 µM), inactives show at the top dose activity, negative = less viability, usual class: cytotoxic; 1.6% of 360,000 active; HT-1080-NT fibrosarcoma viability, CellTiter-Glo ATP luminescence, 48 h;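 further: NT is the 2HG producing partner of a matched IDH1 knockdown line; 0% = DMSO-treated cells and -100% = media-only wells without cells; nearly all actives have a fitted effect of over 55% in size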
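Fibrosarcoma NT cells, 750 per well in 5% FBS RPMI, were exposed to compound for 48 hours. Viability: CellTiter-Glo luminescence.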
MCF10A rereplic = inducers of DNA re-replication in MCF 10A breast cells. MCF 10A DNA re-replication, Hoechst nuclear intensity, 48 h. Potency, µM (top dose mostly 46.1 µM), without a hit: at the highest dose activity, positive = re-replication, actives largely listed as activators. 2.9% of 350,000 active. AID 624296; further: % of control where 0% means no effect; nearly all actives have a fitted effect of over 50% in size
KB-V1 MDR tox = kills drug-selected multidrug resistant KB-V1 cells; KB-V1 MDR cells viability, CellTiter-Glo, 72 h; AID 1347076; 3.4% of 400,000 active; Potency, µM (doses to about 46.1 µM), most hits filed as cytotoxic; further: on the % scale 0 is the no-effect control and ±100 the full control effect; nearly all actives have a fitted effect of over 60% in size
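Cytotoxicity toward P-gp-expressing KB-V1 cells was determined as loss of CellTiter-Glo luminescence after 72 h at 37 degrees C. Compounds were tested in quantitative HTS format across a concentration range, with curves fitted to normalized data.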
HT1080 IDH1KD tx = kills HT-1080 cells with IDH1 knockdown; 2% of 360,000 active; Potency, µM (doses to about 46.1 µM), for inactives: at the top dose activity, negative = toxicity, actives largely listed as cytotoxic; HT-1080 IDH1 knockdown viability, ATP luminescence, 48 h; AID 686971;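 further: 0% = DMSO wells and -100% = cell-free medium wells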
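% activity derives from luminescence (CellTiter-Glo), normalised to DMSO and no-cell wells. HT-1080-IDH1KD cells, 750/well, had 48 h compound exposure at 37 °C.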
KB-3-1 tox = KB-3-1 parental cell cytotoxicity | KB-3-1 viability, CellTiter-Glo ATP luminescence, 72 h | Potency, µM (titrated, usually from 46.1 µM), actives largely listed as cytotoxic | 1.4% of 400,000 active | AID 1347075; further: on the % scale 0 is the no-effect control and ±100 the full control effect; nearly all actives have a fitted effect of over 60% in size
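Cells are dispensed, compounds pinned in, plates held at 37 °C for 72 h, then CellTiter-Glo is added and luminescence read after 10 minutes. Cell line: parental KB-3-1 in phenol-red-free DMEM, 10% FBS.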
Active calls of the source: *. Hits are enriched below; roughly 8% of the tested compounds scored in any of these assays. The call rests on the fitted dose curve; in most records, active means well fitted curve in the direction sought with a large enough effect; inconclusive means small, poorly fitted or top-dose-only effect, or another doubt; inactive means no such curve, though single readings can be large; an effect the other way counts as inactive or inconclusive. Potency means the concentration at half of the fitted maximal effect.

For COc1ccccc1[C@@H]1C(c2cccc(Cl)c2)=NN(c2ccc(Br)cc2)[C@H]1C(=O)N1CCOC1=O the results were SW480 rerep 3.3µM*, HT1080-NT tox -2%, MCF10A rereplic inconclusive, KB-V1 MDR tox inconclusive, HT1080 IDH1KD tx 1% and KB-3-1 tox inactive.
`Cc1noc(C)c1COc1ccccc1C(=O)Nc1cccc(S(=O)(=O)N(C)C)c1` gave SW480 rerep -6%, HT1080-NT tox 8%, MCF10A rereplic 5%, KB-V1 MDR tox 15µM*, HT1080 IDH1KD tx 10% and KB-3-1 tox inactive.
CCCCOc1ccc(CNC(=O)CN2CCSc3ccccc32)cc1 was read as KB-V1 MDR tox inconclusive and KB-3-1 tox inactive.
COc1ccc(Cc2nnc(NC(=O)c3cc(OC)cc(OC)c3)s2)cc1 was read as SW480 rerep 102%, HT1080-NT tox -23%, MCF10A rereplic 13µM*, KB-V1 MDR tox inactive, HT1080 IDH1KD tx -26% and KB-3-1 tox inactive.
`Cc1nn(C)c(Cl)c1CN1CCCC(C(=O)Nc2ccc(-c3cscn3)cc2)C1` (stereo not given) gave SW480 rerep 1%, HT1080-NT tox -6%, MCF10A rereplic inconclusive and HT1080 IDH1KD tx -4%.
For Cc1ccc(CN2CCN(C3CCCC3)C(CCO)C2)s1 (stereo not given) the results were SW480 rerep -2%, HT1080-NT tox 3%, MCF10A rereplic -1%, KB-V1 MDR tox inactive, HT1080 IDH1KD tx 1% and KB-3-1 tox inactive.
Screening CCOc1ccc2[nH]c3c(N4CCN(C(=O)c5ccco5)CC4)ncnc3c2c1 returned SW480 rerep inconclusive, HT1080-NT tox inconclusive, MCF10A rereplic inconclusive, KB-V1 MDR tox inactive, HT1080 IDH1KD tx inconclusive and KB-3-1 tox inactive.
For CCc1nc(SCC(=O)Nc2ccccc2OC)c2c(C)c(C)sc2n1 the results were SW480 rerep 14%, HT1080-NT tox -5%, MCF10A rereplic 21µM*, KB-V1 MDR tox 9.2µM*, HT1080 IDH1KD tx -20% and KB-3-1 tox inactive.
For CC(C)(C)C(=O)Nc1sc(-c2ccccc2)cc1C(=O)O the results were SW480 rerep -2%, HT1080-NT tox inconclusive, MCF10A rereplic 0%, KB-V1 MDR tox inconclusive, HT1080 IDH1KD tx inconclusive and KB-3-1 tox 6.5µM*.
CCCNC(=O)C1CCN(S(=O)(=O)c2ccc(Br)cc2)CC1 was read as SW480 rerep -1%, HT1080-NT tox -9%, MCF10A rereplic 2%, KB-V1 MDR tox 16µM*, HT1080 IDH1KD tx -28% and KB-3-1 tox inactive.
For COc1ccc(C#Cc2c(-c3ccc(OC)cc3)oc3ccc(-c4ccc(OC)cc4)cc23)cc1 the results were SW480 rerep -15%, HT1080-NT tox 6%, MCF10A rereplic 3%, KB-V1 MDR tox inactive, HT1080 IDH1KD tx 2% and KB-3-1 tox inactive.
For CC=Cc1cc2c(c(=O)o1)C(=O)C(O)C(C)O2 (stereo not given) the results were SW480 rerep 18µM*, HT1080-NT tox -19%, MCF10A rereplic 12µM*, KB-V1 MDR tox inactive, HT1080 IDH1KD tx inconclusive and KB-3-1 tox inactive.
`COc1ccc(OC)c(Nc2cc(C)nc3ccc(C)cc23)c1` gave SW480 rerep 18µM*, HT1080-NT tox 5.2µM*, MCF10A rereplic inconclusive, KB-V1 MDR tox 5.2µM*, HT1080 IDH1KD tx 3.7µM* and KB-3-1 tox 7.3µM*.
`CCc1cccc2c(C(=O)COC(=O)c3ccccc3)c[nH]c12` gave SW480 rerep -5%, HT1080-NT tox 0%, MCF10A rereplic 0%, KB-V1 MDR tox inconclusive, HT1080 IDH1KD tx -1% and KB-3-1 tox inactive.
For CN(C(=O)COC(=O)c1ccccc1OCc1ccc(F)cc1)C1CCS(=O)(=O)C1 (stereo not given) the results were SW480 rerep -19%, HT1080-NT tox 0%, MCF10A rereplic -2%, KB-V1 MDR tox inactive, HT1080 IDH1KD tx 7% and KB-3-1 tox inactive.

Screening data: PubChem, National Center for Advancing Translational Sciences (NCATS)
